The record followed here is PubChem BioAssay (NCI).

About 79,000 compounds went through this panel and 15% of them were active in at least one assay; those are over-represented in the sample as a whole. Values without a mark were called inactive. The source made the active and inactive calls. No stated cut-off is given here; in the data, active means growth inhibition above about 70%; inactive means the rest.

The nature of experiment [1]: NCI Yeast Anticancer Drug Screen. Data for the rad50 strain (AID 155).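 Further: 0% = growth of vehicle-only cultures of the same strain.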 Particulars: S. cerevisiae rad50 strain growth inhibition, stronger effect = higher value. The procedure, abridged:
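Inhibition values express reduced yeast growth in compound-treated cultures relative to vehicle-treated controls.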

Experiment [2] in a line: NCI Yeast Anticancer Drug Screen. Data for the mec2-1 strain (AID 157). The following applies: S. cerevisiae mec2-1 strain, stronger effect = higher value. The procedure, abridged:
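Compounds were applied to mec2-1 yeast cells. Their growth was then compared with that of vehicle-treated cultures to give growth inhibition.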

Experiment [3] is described as follows: NCI Yeast Anticancer Drug Screen. Data for the sgs1 mgt1 strain (AID 161).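 Further: 0% = growth of cultures given vehicle only.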 The following applies: S. cerevisiae sgs1 mgt1 strain, stronger effect = higher value. The procedure, abridged: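 Yeast cells carrying a defined DNA-repair defect were exposed to test compounds. Growth inhibition was measured relative to vehicle-treated controls.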
The nature of experiment [4]: NCI Yeast Anticancer Drug Screen. Data for the cln2 rad14 strain (AID 165).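 Further: 0% = growth equal to vehicle treated cultures.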 Particulars: S. cerevisiae cln2 rad14 strain, stronger effect = higher value. The procedure, abridged: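 Strain: cln2 rad14 yeast, altered in cell cycle control and DNA damage repair. Read-out: growth inhibition vs vehicle.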
Experiment [5] in a line: NCI Yeast Anticancer Drug Screen. Data for the bub3 strain (AID 167). The following applies: S. cerevisiae bub3 mutant strain, stronger effect = higher value. The procedure, abridged: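 Steps: expose the mutant yeast strain to compound; grow alongside vehicle-treated cultures; measure growth; express inhibition against the vehicle cultures.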
A short description of experiment [6]: NCI Yeast Anticancer Drug Screen. Data for the mlh1 rad18 strain (AID 175). The following applies: S. cerevisiae mlh1 rad18 strain growth inhibition, stronger effect = higher value. The procedure, abridged: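 A repair-deficient yeast strain is exposed to test compound, and growth is scored relative to vehicle-treated controls.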
The mark [7] stands for this setting: at 5.0 µM (retest, dose inferred, filed as 0.5).
Setting [8] is: at 50.0 µM (retest, dose inferred, filed as 5.0).

Turning to `C/C(=N/O)c1ccc2c(c1)C(C)c1ccccc1-2` (configuration not stated), the growth inhibition in experiment [1] (setting [7]) was -147%; in experiment [1] (setting [8]) it was -142%; in experiment [1] (at 50.0 µM), 35.2%; in experiment [2] (setting [7]), -53%; in experiment [2] (setting [8]), -54%; in experiment [2] (at 50.0 µM) it was 45.9%. In addition, the growth inhibition was -59% in experiment [3] (setting [7]); -65% in experiment [3] (setting [8]); 34.5% in experiment [3] (at 50.0 µM); -60% in experiment [4] (setting [7]); -66% in experiment [4] (setting [8]); 77.4% (active) in experiment [4] (at 50.0 µM). For the same compound, the growth inhibition in experiment [5] (setting [7]) is -62%; in experiment [5] (setting [8]), -54%; in experiment [5] (at 50.0 µM), 78.2% (active); in experiment [6] (setting [7]), -113%; in experiment [6] (setting [8]), -103%; in experiment [6] (at 50.0 µM) it was 75% (active).
As to `COc1ccc(C(=O)C2C(=O)C(=O)OC2C2OC(=O)C(=O)C2C(=O)c2ccc(OC)cc2)cc1` (configuration not stated), the growth inhibition was -1% in experiment [1] (setting [7]); 2% in experiment [1] (setting [8]); -9.6% in experiment [1] (at 50.0 µM); -3% in experiment [2] (setting [7]); -3% in experiment [2] (setting [8]); -7.3% in experiment [2] (at 50.0 µM). The growth inhibition was 0% in experiment [3] (setting [7]); 2% in experiment [3] (setting [8]); -8.2% in experiment [3] (at 50.0 µM); -4% in experiment [4] (setting [7]); 1% in experiment [4] (setting [8]); -15.3% in experiment [4] (at 50.0 µM). For the same compound, the growth inhibition in experiment [5] (setting [7]) is 0%; in experiment [5] (setting [8]), -5%; in experiment [5] (at 50.0 µM), 3.05%; in experiment [6] (setting [7]), 0%; in experiment [6] (setting [8]), -1%; in experiment [6] (at 50.0 µM), -15.7%.
Regarding `C=CCc1ccc2c(C)cc[n+](C)c2c1O`, the growth inhibition in experiment [1] (setting [7]) is 12%; in experiment [1] (setting [8]), 99% (active); in experiment [1] (at 50.0 µM) it was 100% (active); in experiment [2] (setting [7]), 19%; in experiment [2] (setting [8]) it was 99% (active); in experiment [2] (at 50.0 µM) it was 99.2% (active). The growth inhibition is 21% in experiment [3] (setting [7]); 99% (active) in experiment [3] (setting [8]); 99% (active) in experiment [3] (at 50.0 µM); -17% in experiment [4] (setting [7]); 99% (active) in experiment [4] (setting [8]); 99.5% (active) in experiment [4] (at 50.0 µM). Also, the growth inhibition in experiment [5] (setting [7]) was 1%; in experiment [5] (setting [8]), 99% (active); in experiment [5] (at 50.0 µM), 99.1% (active); in experiment [6] (setting [7]), 23%; in experiment [6] (setting [8]), 99% (active); in experiment [6] (at 50.0 µM), 98.8% (active).
On to `COc1cc2c(cc1OC)C(N(C)C)C(c1ccccc1)=C2Cl` (configuration not stated), for which the growth inhibition in experiment [1] (setting [7]) was 0%; in experiment [1] (setting [8]), 96% (active); in experiment [1] (at 50.0 µM), 91.2% (active); in experiment [2] (setting [7]) it was -28%; in experiment [2] (setting [8]), 99% (active); in experiment [2] (at 50.0 µM), 93.5% (active). The growth inhibition in experiment [3] (setting [7]) is 1%; in experiment [3] (setting [8]), 96% (active); in experiment [3] (at 50.0 µM) it was 92.2% (active); in experiment [4] (setting [7]), 14%; in experiment [4] (setting [8]), 98% (active); in experiment [4] (at 50.0 µM) it was 91.5% (active). Moreover, the growth inhibition in experiment [5] (setting [7]) was 25%; in experiment [5] (setting [8]) it was 98% (active); in experiment [5] (at 50.0 µM) it was 90.8% (active); in experiment [6] (setting [7]) it was 7%; in experiment [6] (setting [8]) it was 99% (active); in experiment [6] (at 50.0 µM), 90.4% (active).
Take `N#CC(NNC(=O)c1ccccc1O)c1c(O)ccc2ccccc12` (configuration not stated): the growth inhibition in experiment [1] (setting [7]) is -4%; in experiment [1] (setting [8]), 59%; in experiment [1] (at 50.0 µM), 74.3% (active); in experiment [2] (setting [7]), 22%; in experiment [2] (setting [8]) it was 51%; in experiment [2] (at 50.0 µM) it was 38.9%. Besides, the growth inhibition is -5% in experiment [3] (setting [7]); 50% in experiment [3] (setting [8]); 61.9% in experiment [3] (at 50.0 µM); 16% in experiment [4] (setting [7]); 62% in experiment [4] (setting [8]); 41.4% in experiment [4] (at 50.0 µM). The growth inhibition was 17% in experiment [5] (setting [7]); 79% (active) in experiment [5] (setting [8]); 56.1% in experiment [5] (at 50.0 µM); 4% in experiment [6] (setting [7]); 82% (active) in experiment [6] (setting [8]); 51.5% in experiment [6] (at 50.0 µM).
Turning to `Oc1ccc(O)c2c1N=NC21c2ccccc2Oc2ccccc21`, the growth inhibition in experiment [1] (setting [7]) was 5%; in experiment [1] (setting [8]), 86% (active); in experiment [1] (at 50.0 µM), 65.6%; in experiment [2] (setting [7]) it was 7%; in experiment [2] (setting [8]), 89% (active); in experiment [2] (at 50.0 µM), 54%. Moreover, the growth inhibition in experiment [3] (setting [7]) was 6%; in experiment [3] (setting [8]), 91% (active); in experiment [3] (at 50.0 µM), 83% (active); in experiment [4] (setting [7]), 10%; in experiment [4] (setting [8]), 84% (active); in experiment [4] (at 50.0 µM), 86.5% (active). The growth inhibition in experiment [5] (setting [7]) was 5%; in experiment [5] (setting [8]), 89% (active); in experiment [5] (at 50.0 µM), 86.6% (active); in experiment [6] (setting [7]), 8%; in experiment [6] (setting [8]), 95% (active); in experiment [6] (at 50.0 µM), 90.8% (active).
In the case of `C=CCC1(OC(C)=O)CC2C(=O)C(=O)C(C1)N2OC(=O)c1ccccc1` (configuration not stated), the growth inhibition in experiment [1] (setting [7]) was 20%; in experiment [1] (setting [8]), 95% (active); in experiment [1] (at 50.0 µM), 99% (active); in experiment [2] (setting [7]), 13%; in experiment [2] (setting [8]), 96% (active); in experiment [2] (at 50.0 µM), 99.1% (active). Also, the growth inhibition is 22% in experiment [3] (setting [7]); 99% (active) in experiment [3] (setting [8]); 99.3% (active) in experiment [3] (at 50.0 µM); 9% in experiment [4] (setting [7]); 94% (active) in experiment [4] (setting [8]); 98.3% (active) in experiment [4] (at 50.0 µM). The growth inhibition in experiment [5] (setting [7]) is -1%; in experiment [5] (setting [8]), 93% (active); in experiment [5] (at 50.0 µM) it was 98% (active); in experiment [6] (setting [7]), 10%; in experiment [6] (setting [8]), 98% (active); in experiment [6] (at 50.0 µM), 98.7% (active).
For `CCCCCCCCCCCCCC[N+]1(CC)CCCCC1`, the growth inhibition in experiment [1] (setting [7]) was 77% (active); in experiment [1] (setting [8]), 99% (active); in experiment [1] (at 50.0 µM), 90.2% (active); in experiment [2] (setting [7]), 99% (active); in experiment [2] (setting [8]) it was 99% (active); in experiment [2] (at 50.0 µM), 91.3% (active). Besides, the growth inhibition in experiment [3] (setting [7]) was 99% (active); in experiment [3] (setting [8]), 100% (active); in experiment [3] (at 50.0 µM), 92.2% (active); in experiment [4] (setting [7]) it was 84% (active); in experiment [4] (setting [8]) it was 99% (active); in experiment [4] (at 50.0 µM) it was 89.8% (active). The growth inhibition in experiment [5] (setting [7]) was 99% (active); in experiment [5] (setting [8]), 99% (active); in experiment [5] (at 50.0 µM), 90.8% (active); in experiment [6] (setting [7]), 67%; in experiment [6] (setting [8]) it was 99% (active); in experiment [6] (at 50.0 µM), 89.5% (active).
With `O=C(O)/C=C1\c2ccccc2CCC1c1ccc2ccccc2c1` (configuration not stated), the growth inhibition was 64% in experiment [1] (setting [7]); 93% (active) in experiment [1] (setting [8]); 99.7% (active) in experiment [1] (at 50.0 µM); 27% in experiment [2] (setting [7]); 85% (active) in experiment [2] (setting [8]); 99.7% (active) in experiment [2] (at 50.0 µM). In addition, the growth inhibition is 43% in experiment [3] (setting [7]); 91% (active) in experiment [3] (setting [8]); 99.8% (active) in experiment [3] (at 50.0 µM); 41% in experiment [4] (setting [7]); 82% (active) in experiment [4] (setting [8]); 99.3% (active) in experiment [4] (at 50.0 µM). The growth inhibition is 47% in experiment [5] (setting [7]); 85% (active) in experiment [5] (setting [8]); 99.8% (active) in experiment [5] (at 50.0 µM); 54% in experiment [6] (setting [7]); 93% (active) in experiment [6] (setting [8]); 99.5% (active) in experiment [6] (at 50.0 µM).
